Only some compounds are listed: those with a hit (about 2.4% of all), similar ones and a draw of the others.
D2 ag-1 = HTS Assay for Allosteric Agonists of the Human D2 Dopamine Receptor: Primary Screen for Agonists; HEK293 T-REx D2 cells, calcium flux agonist mode; D(2) dopamine receptor (Homo sapiens), P14416; 340,000 tested, 0.53% active; activation, % at 2 µM;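 active = activation over 3 SD above normal in the single-dose calcium agonist read, cut at about 30% in these data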
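In this primary screen, compounds producing a positive calcium signal within 180 s of addition to tetracycline-induced, force-coupled HEK293 Trex D2 cells are flagged; cells are dye-loaded with a no-wash calcium kit beforehand.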
D2 ag-2 = Beta-Arrestin HTS for Positive Allosteric Modulators of the Human D2 Dopamine Receptor: Agonists | 360,000 tested, 0.084% active | AID 624465, 2012 | DiscoveRx PathHunter D2 beta-arrestin, luminescence, 90 min; 100% = 57 uM dopamine signal | activation, % (test concentration not listed); in the data active = activation above about 40%; inconclusive = between about 15% and that limit
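DiscoveRx PathHunter D2 beta-arrestin cells (2,100/well) attached overnight, then compound-stimulated 90 min at 37 C in HBSS/10 mM HEPES/0.1% Tween-20 buffer; beta-galactosidase complementation read by luminescence after 1 h at ambient temperature. Dopamine 57 uM final (EC100) as control.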
D2 antag = HTS Assay for Allosteric Antagonists of the Human D2 Dopamine Receptor: Primary Screen for Antagonists | D(2) dopamine receptor (Homo sapiens), P14416 | HEK293 TREx D2 cells, calcium flux, dopamine EC80 | inhibition, % at 10 µM | 340,000 tested, 2% active | AID 485344, 2010; in the data active = inhibition above about 30%; inactive = below that, where a call was filed
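Antagonism is scored as inhibition of an EC80 dopamine-evoked calcium signal in a force-coupled, tetracycline-inducible HEK293 T-REx D2 line, with compound present 180 s before agonist.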
D2 PAM-1 = Beta-Arrestin HTS for Positive Allosteric Modulators of the Human D2 Dopamine Receptor: Potentiators | potentiation, % (no concentration beside the values) | 360,000 tested, 0.23% active | DiscoveRx D2 beta-arrestin cells, luminescence, 90 min; 100% = 57 uM dopamine signal; in the data active = potentiation above about 50%; inconclusive = mostly about 30% to 49%
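D2 cells co-treated with compound plus 50 nM dopamine (EC20) for 90 min at 37 deg C to detect potentiation. Beta-arrestin recruitment was read as enzyme-fragment luminescence after 1 h at ambient temperature. Full response was set by 57 uM dopamine.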
D2 PAM-2 = HTS Assay for Positive Allosteric Modulators of the Human D2 Dopamine Receptor: Primary Screen for Potentiators; D(2) dopamine receptor (Homo sapiens), P14416; HEK293 T-REx D2, calcium flux, EC20 dopamine potentiation; potentiation, % at 10 µM; 340,000 tested, 0.34% active; AID 485347, 2010;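 active = potentiation over 3 SD above the plate norm, cut at about 30% in these data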
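Using a no-wash calcium dye in inducible, force-coupled HEK293 Trex cells expressing D2, we tracked fluorescence each second for 180 s after compound, then for 180 s after EC20 dopamine to detect augmented signalling.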
D3 ag = qHTS of D3 Dopamine Receptor Agonist: D3 Dopamine Receptor B-arrestin Agonist Confirmatory Assay. DiscoveRx D3 beta-arrestin cells, luminescence, 90 min. Potency, µM (doses to about 76.9 µM), usual class: activators. AID 720506, 2013. shares compounds with D2 ag-1. 2,300 tested, 4% active; also: nearly all actives have a fitted effect of over 70% in size
Target sequence (P35462 whole entry, looked up): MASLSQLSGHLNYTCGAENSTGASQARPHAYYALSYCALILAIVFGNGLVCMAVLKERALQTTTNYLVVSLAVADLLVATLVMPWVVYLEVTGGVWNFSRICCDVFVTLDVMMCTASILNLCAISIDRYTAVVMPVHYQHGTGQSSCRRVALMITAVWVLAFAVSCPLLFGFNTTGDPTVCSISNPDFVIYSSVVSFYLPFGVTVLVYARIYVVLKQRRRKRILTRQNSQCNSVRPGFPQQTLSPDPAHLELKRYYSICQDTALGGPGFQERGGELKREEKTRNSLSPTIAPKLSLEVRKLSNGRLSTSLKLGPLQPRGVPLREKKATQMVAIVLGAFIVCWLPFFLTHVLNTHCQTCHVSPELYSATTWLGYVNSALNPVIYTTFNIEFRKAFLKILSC
D2 ag-3 = qHTS of D3 Dopamine Receptor Agonist: D2 Dopamine Receptor B-arrestin Agonist Counterscreen. shares compounds with D2 ag-1. DiscoveRx PathHunter D2 beta-arrestin, luminescence, 90 min; response scale: percent relative to full dopamine signal. Potency, µM (titrated, usually from 76.9 µM), most hits filed as activators. AID 720507, 2013. 2,300 tested, 5.9% active; also: nearly all actives have a fitted effect of over 70% in size
Of the large screens only hits and unclear results are named; the others gave an inactive call (follow-up assays come after a bar, where shown). Unless noted, calls follow the shape of the dose curve; as a rule, active = well fitted activation curve with a large enough effect; inconclusive = small, poorly fitted or top-dose-only effect; inactive = flat fitted curve, though single readings scatter.

N#Cc1ccsc1NC(=O)CN1CCN(c2ccc(O)cc2)CC1	D2 PAM-1 inconclusive
Cn1c(C(=O)NCCCN2CCN(c3ccccc3F)CC2)cc2c(=O)n(C)c3ccccc3c21	D2 ag-1 73, D2 ag-2 inconclusive, D2 antag 98 | D3 ag inactive | D2 ag-3 inconclusive
COc1ccc(CN2CCN(C(=O)c3cccs3)CC2)cc1Br	none (no result: D2 ag-1, D2 antag, D2 PAM-2)
Cc1cccc(Nc2nc(N)nc(CN3CCN(c4ccccc4F)CC3)n2)c1	none (no result: D2 ag-1, D2 antag, D2 PAM-2)
O=C(CN1CCN(c2ccccc2)CC1)Nc1ccc2c(c1)OCCO2	D2 ag-1 56, D2 antag 45 | D3 ag inactive | D2 ag-3 inconclusive
C[C@H](NC(=O)c1[nH]cnc1C(=O)N[C@H](C)c1ccccc1)c1ccccc1	none | D3 ag inactive | D2 ag-3 inactive
COc1ccc(/C(O)=C/c2nc3ccc(C(=O)NCCc4cccc(C)c4)cc3[nH]c2=O)cc1OC	none | D3 ag inactive | D2 ag-3 inconclusive
Cc1ccc(S(=O)(=O)Nc2ccc3c(c2)nc(CCN2CCN(c4ccccn4)CC2)n3C)cc1	D2 antag 51 | D3 ag inactive | D2 ag-3 inactive
CC(CCc1ccccc1)NCC(O)c1ccc(O)c(C(N)=O)c1 (configuration not stated)	D2 ag-1 72.0, D2 antag 67.2 | D3 ag inactive | D2 ag-3 inconclusive
CCN1CCN(C(=O)CNC(=O)c2nn(-c3ccc(OC)cc3)c(=O)c3ccccc23)CC1	D2 ag-1 51 | D3 ag inactive | D2 ag-3 inactive
COc1cc(/C=N/NC(=O)CCN2CCN(c3ccccc3)CC2)cc(OC)c1OC	none | D3 ag inactive | D2 ag-3 inactive
Cc1ccc(OCC(=O)Nc2c(Cl)ccc3nsnc23)cc1C	none (no result: D2 ag-2, D2 antag, D2 PAM-1)
Cc1ccc(/C=C2/NC(=O)N(Cc3ccccc3F)C2=O)s1	none | D3 ag inactive | D2 ag-3 inactive
COC(=O)CCC(=O)N1CCCC(C(=O)c2cc(F)ccc2F)C1 (configuration not stated)	none
O=C(Nc1ccc(C(=O)NCCCN2CCN(c3ccc(F)cc3)CC2)cc1)C1=CSCCO1	D2 ag-1 69, D2 antag 69 | D3 ag inactive | D2 ag-3 inactive
O=c1nc2ccccc2c2n1CC(CN1CCN(c3ccccc3F)CC1)N2 (configuration not stated)	none | D3 ag inactive | D2 ag-3 inactive
CC(CCc1ccccc1)NCc1ccncc1 (configuration not stated)	D2 ag-1 68, D2 ag-2 inconclusive, D2 antag 64 | D3 ag inconclusive | D2 ag-3 inconclusive
COc1cccc(CNC(=O)CCC2CCCN(C(=O)c3cc(C)on3)C2)c1 (configuration not stated)	none
CCN(CC)C(=O)c1[nH]cnc1C(=O)N[C@@H](C)C(=O)OC(C)(C)C	none | D3 ag inactive | D2 ag-3 inactive
Cc1cccc(OCC(=O)OC(C)C(=O)Nc2ccc(Cl)cn2)c1 (configuration not stated)	none
O=C(CN1C(=O)COc2ccc(S(=O)(=O)N3CCCC3)cc21)N1CCCC1	none
C=CCc1cc(Cl)ccc1OCCNCCN1CCOCC1	none
Cc1nc(NC(=O)CSc2nncs2)c(Cl)cc1Cl	none
COc1ccc(/C=C/C(=O)N2CCN(c3ccccn3)CC2)cc1OC	none | D3 ag inactive | D2 ag-3 inactive
FC(F)(F)c1cccc(NC(=S)N2CCN(c3ccccn3)CC2)c1	none | D3 ag inactive | D2 ag-3 inactive
Cc1cccc(NC(=O)c2nc[nH]c2C(=O)N(C)Cc2ccccc2)c1	none | D3 ag inactive | D2 ag-3 inactive
Nc1ccc2c3c(cccc13)C(=O)N(c1ccccc1)C2=O	none
Cc1cccc(-c2nc(SCC(=O)N3CCc4ccccc43)c3c(=O)n(C)c(=O)n(C)c3n2)c1	none (no result: D2 ag-2, D2 antag, D2 PAM-1)
COc1ccc(C)cc1NC(=O)CCN1CCN(C/C=C/c2ccccc2)CC1	D2 ag-1 70, D2 antag 68 | D3 ag inactive | D2 ag-3 inconclusive
Cc1ccc(NC(=O)C2CCN(c3nc4ccccc4[nH]3)CC2)c(C)c1	none (no result: D2 ag-2, D2 antag, D2 PAM-1)
COCCNC(=S)NC1CC2CCC(C1)N2Cc1ccccc1 (configuration not stated)	none
Cc1c(Cl)cccc1NC(=O)Nc1nnc(N(C)C2CCCCC2)s1	none (no result: D2 ag-2, D2 antag, D2 PAM-1)
COc1cc(CN2CCN(c3ccccc3F)CC2)c([N+](=O)[O-])cc1OC	D2 ag-1 36.5 | D3 ag inconclusive | D2 ag-3 inactive
CCc1ccc(NCc2cc3ccc(OC)cc3n(CC(=O)Nc3ccccc3C)c2=O)cc1	none (no result: D2 ag-2, D2 antag, D2 PAM-1)
O=C(c1cccc(C(=O)N(c2ccccn2)C2CCCCC2)c1)N(c1ccccn1)C1CCCCC1	D2 ag-1 70.3, D2 ag-2 inconclusive, D2 antag 62.1 | D3 ag inactive | D2 ag-3 inconclusive
CCN1CCN(Cc2cccc(Oc3ccc(Cl)cc3)c2)CC1	none
Cc1cccc(C)c1Nc1nnc(SCC(=O)NC2CCS(=O)(=O)C2)s1 (configuration not stated)	none
COc1cccc(COC(=O)C2CC(=O)N(Cc3ccccc3)C2)c1OC (configuration not stated)	none (no result: D2 ag-1, D2 antag, D2 PAM-2)
O=C(c1ccccc1Cc1ccccc1)N1CCN(S(=O)(=O)c2ccccc2[N+](=O)[O-])CC1	none
